KB-3-1 cytotox: qHTS assay for MDR1-selective chemotherapeutics: Primary screen using the parental adenocarcinoma cell KB-3-1. 400,000 tested, 1.4% active. KB-3-1 viability, CellTiter-Glo ATP luminescence, 72 h. AID 1347075, 2019. Potency, µM (doses to about 46.1 µM), hits mostly cytotoxic; note: nearly all actives have a fitted effect of over 60% in size
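Cytotoxicity measured as CellTiter-Glo luminescence after 72 h at 37 C. Compound titrations were pinned onto drug-naive KB-3-1 parental adenocarcinoma cells grown in DMEM with 10% FBS, and normalized data fitted to concentration-response curves.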
HT1080NT lethal: qHTS for induction of synthetic lethality in tumor cells producing 2HG: qHTS for the HT-1080-NT fibrosarcoma cell line; HT-1080-NT fibrosarcoma viability, CellTiter-Glo ATP luminescence, 48 h; Potency, µM (highest dose often 46.1 µM), without a hit: top-dose activity, negative = less viability, actives largely listed as cytotoxic; 360,000 tested, 1.6% active; AID 686970, 2013;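 note: NT is the 2HG producing partner of a matched IDH1 knockdown line; 0% = DMSO-treated cells and -100% = media-only wells without cells; nearly all actives have a fitted effect of over 55% in size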
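Fibrosarcoma NT cells, 750 per well in 5% FBS RPMI, were exposed to compound for 48 hours. Viability: CellTiter-Glo luminescence.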
KB-V1 MDR tox: qHTS assay for MDR1-selective chemotherapeutics: Primary screen using the drug-selected MDR subline cells KB-V1 | KB-V1 MDR cells viability, CellTiter-Glo, 72 h | Potency, µM (titrated, usually from 46.1 µM), usual class: cytotoxic | 400,000 tested, 3.4% active; note: nearly all actives have a fitted effect of over 60% in size
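Cytotoxicity toward P-gp-expressing KB-V1 cells was determined as loss of CellTiter-Glo luminescence after 72 h at 37 degrees C. Compounds were tested in quantitative HTS format across a concentration range, with curves fitted to normalized data.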
HT1080 IDH1KD tx: qHTS for induction of synthetic lethality in tumor cells producing 2HG: qHTS for the HT-1080-IDH1KD cell line. HT-1080 IDH1 knockdown viability, ATP luminescence, 48 h. Potency, µM (doses to about 46.1 µM), without a hit: at the top dose activity, negative = toxicity, hits mostly cytotoxic. 360,000 tested, 2% active;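 note: 0% = DMSO wells and -100% = cell-free medium wells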
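Assay cells: HT-1080 with IDH1 knockdown, 750 per well, RPMI/5% FBS. Exposure: 48 h at 37 °C following 2 h pre-incubation. Read: CellTiter-Glo luminescence; fitted concentration-response, curve class assigned.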
DT40 TDP1 no CPT: qHTS for Inhibitors of human tyrosyl-DNA phosphodiesterase 1 (TDP1): qHTS in cells in absence of CPT; DT40 Tdp1-/- hTDP1 cells, no CPT, ATP luminescence, 48 h; 420,000 tested, 15% active; Potency, µM (doses to about 46.2 µM), inactives show at the highest dose activity change, negative = growth inhibition, actives largely listed as inhibitors; note: nearly all actives have a fitted effect of over 55% in size
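Camptothecin absent (DMSO only). Human TDP1-complemented DT40 knockout cells, 400 cells/well, 37 °C for minimum 48 hr; ATP measured via CellTiter-Glo, 30 min dark incubation, luminescence.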
TDP1 cell CPT: qHTS for Inhibitors of human tyrosyl-DNA phosphodiesterase 1 (TDP1): qHTS in cells in presence of CPT; 420,000 tested, 12% active; Potency, µM (series often up to 46.2 µM), without a hit: at the top dose activity change, negative = growth inhibition, actives largely listed as inhibitors; chicken DT40 Tdp1-/-;hTDP1 cells + 20 nM CPT, ATP luminescence, 48 h; note: nearly all actives have a fitted effect of over 55% in size
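Chicken DT40 Tdp1-/- cells complemented with human TDP1, 400 cells/well, exposed to compounds plus 20 nM camptothecin for at least 48 h at 37 C; viability read as ATP content by CellTiter-Glo luminescence.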
The depositor's hits bear a star; i = inactive; u = inconclusive; x = not tested or not shown; ! = a repeat was not active. This is a sample that favours compounds with a hit; in the whole collection about 19% have one here. Calls come from the whole dose curve; as a rule, active = well fitted curve in the direction sought with a large enough effect; inconclusive = small, poorly fitted or top-dose-only effect, or another doubt; inactive = no such curve, though single readings can be large; an effect the other way counts as inactive or inconclusive. Unless noted, % is set by controls: 0 for no effect and ±100 for the full control effect; potency is the fitted concentration of half-maximal effect.

SMILES	KB-3-1 cytotox	HT1080NT lethal	KB-V1 MDR tox	HT1080 IDH1KD tx	DT40 TDP1 no CPT	TDP1 cell CPT
Fc1ccc2c(c1)nnn2C1CCN(Cc2nnnn2C2CCCCC2)CC1	i	-27%	i	0%	-20%	-4%
CN(C)C(=O)Oc1ccc(-c2cn3cc(C(F)(F)F)ccc3n2)cc1	i	3%	i	23%	-15%	3%
CCOCCC(=O)Nc1ccc2c(c1)c(=O)n(C)n2Cc1cccc(C(F)(F)F)c1	i	u	i	14%	-20%	-18%
COCCOC(=O)c1c(C)n(C)c2ccc(OC(=O)N(C)C)cc12	i	1%	i	-1%	-25%	-14%
COc1cccc(C(C(=O)NCc2ccco2)N(Cc2ccco2)C(=O)Cn2nnc3ccccc32)c1 (stereo unspecified)	i	-2%	i	5%	u	u
CC(=O)Nc1ccc(OC(=O)N(C)c2ccccc2)cc1	i	13%	i	12%	-4%	11%
CCN(CC)Cc1cc(Nc2ccnc3cc(Cl)ccc23)ccc1O	i	10µM*!	u	21µM*!	23µM*!	16µM*!
COc1ccc(C(=O)NCCn2cc(SC(C)c3ccccc3)c3ccccc32)cc1OC (stereo unspecified)	i	x	i	x	12µM*	16µM*
COc1ccc(CNC(=O)c2sc(=O)n(Cc3ccc(C)cc3)c2C)cc1OC	i	4%	18µM*	-1%	16µM*	u
Cc1cccc(N2CCN(CCc3ccccc3)CC2)c1C	i	0%	u	9%	u	u
C[C@]12C[C@@H](O)[C@H](O)CC1=CCC1C2CC[C@@]2(C)C1CC[C@@H]2O (stereo partly specified)	i	-2%	i	2%	-18%	-29%
N#Cc1ncc(N=Cc2ccc(N(CCCl)CCCl)cc2)s1	u	u	i	10µM*	12µM*	10µM*
C=C[C@H](Cc1ccccc1)N(Cc1ccccc1)S(=O)(=O)N(Cc1ccccc1)[C@H](C=C)Cc1ccccc1	i	14%	i	17%	13µM*	u
COc1ccc(-c2nc3ccccc3c(=O)n2-c2cccnc2)cc1	i	6%	13µM*	10%	-20%	u
O=C1COc2ccc(C(=O)COC(=O)Cc3ccccc3)cc2N1	i	1%	i	1%	-5%	-6%
O=c1[nH]cc(N(CCCl)CCCl)c(=O)[nH]1	x	x	x	x	-15%	-17%
CC(=O)[C@H]1CC[C@H]2[C@@H]3CC[C@@H]4C[C@H](O)CC[C@]4(C)[C@H]3CC[C@]12C	x	x	x	x	-20%	-9%
COc1ccc(/C=C2/C(=O)NC(=S)N(C3CC3)C2=O)cc1CN1C(=O)c2ccccc2C1=O	i	-8%	i	-15%	23µM*	16µM*
COc1ccc(-c2cc(C(=O)N3CCC4(CC3)OCCO4)c3ccccc3n2)cc1	i	-11%	u	-14%	u	u
C=CC[C@H](CC(=O)N(CCO)Cc1ccccc1)C(=O)NC[C@H](OC(=O)[C@@H](CC=C)CC(=O)OC(C)(C)C)c1ccccc1	u	-27%	u	0%	23µM*	21µM*
O=C(CCC(=O)N1C[C@H]2C[C@@H](C1)c1cccc(=O)n1C2)NCc1ccc(F)cc1	i	12%	i	0%	2%	12%
c1ccc2c[n+](CCCCCCCCCC[n+]3ccc4ccccc4c3)ccc2c1	x	-17%	u	u	8.3µM*	10µM*
O=C(NCC1=C(c2ccc3ccccc3c2)C[C@@H]2CC[C@H]1N2Cc1ccco1)c1nccs1	i	-18%	i	-2%	16µM*	u
O=C(c1cccc2ccccc12)C1CCCN(Cc2ccon2)C1 (stereo unspecified)	i	-9%	i	-9%	u	u
CCOC(=O)c1cccc(C2=C(CNC(C)=O)[C@H]3CC[C@@H](C2)N3Cc2ccccc2)c1	i	-3%	i	-2%	u	-3%
SMILES	KB-3-1 cytotox	HT1080NT lethal	KB-V1 MDR tox	HT1080 IDH1KD tx	DT40 TDP1 no CPT	TDP1 cell CPT
CC(C)OS(C)(=O)=O	i	2%	i	4%	3%	5%
Cn1nc(-c2ccc(C(=O)Nc3ccc(OC(F)(F)F)cc3)cc2)c2ccccc2c1=O	u	x	i	x	16µM*	9.2µM*
Cc1ccccc1NC(=O)c1cc(-c2ccccc2)n(CCCN2CCOCC2)c1C	i	-20%	i	-1%	0%	-2%
Cc1cc(C)[n+](C2C3CC4CC(C3)CC2C4)o1 (stereo unspecified)	i	4%	u	1%	21µM*	-29%
Cc1cccc(-n2c(O)c(C)c(=O)[nH]c2=S)c1	i	-1%	i	0%	-2%	-8%
CCOC(=O)c1c(C)[nH]c(C)c1S(=O)(=O)N1CCC(C(=O)N2CCN(c3cccc(Cl)c3)CC2)CC1	i	x	u	x	u	u
NCCc1ccccc1	i	4%	i	7%	-5%	-13%
CCN1C(=O)c2ccccc2Sc2ccc(NC(=O)Nc3ccc(Br)c(C)c3)cc21	i	x	u	x	u	u
O=c1c2ccccc2nc2n1CCS2(=O)=O	i	1%	i	-1%	-109%	2.9µM*
COC(=O)C1=C(c2ccccc2)C[C@@H]2CC[C@H]1N2C(=O)NCc1ccc(C(F)(F)F)cc1	i	0%	i	-1%	u	u
C[C@H]1[C@@H](OC(=O)CCC(=O)O)O[C@@H]2OC3(C)CC[C@H]4[C@H](C)CC[C@@H]1[C@@]24OO3	x	x	x	x	0.11µM*	0.12µM*
O=C(NCC1=C(c2cccc3ccccc23)C[C@@H]2CC[C@H]1N2Cc1ccco1)c1ccncc1	i	-20%	i	-12%	26µM*	23µM*
C#CC1(O)CCC2C3CCC4=CC(=O)CCC4=C3C=CC21C (stereo unspecified)	2.3µM*	u	2.6µM*	u	15µM*	8.2µM*
O=C1C=C2C=C[C@@H]3C[C@@]2(O1)[C@H]1CCCCN31	x	x	x	x	7.5µM*	12µM*
C=CCSc1nc2c(c(-c3ccsc3)c1C#N)CN(C)CC2	i	-9%	i	-10%	18µM*	u

Screening data (PubChem)
